TGFb SMAD3 inh – inhibitors of TGF-b signaling. HepG2 CAGA-GFP TGF-b/SMAD3 reporter, GFP fluorescence, 18 h; TGF-beta stimulated, 500 pg/mL final. Potency, µM (top dose mostly 46.1 µM), actives largely listed as inhibitors. hit rate 1.2% among 410,000. AID 588855; also: nearly all actives have a fitted effect of over 65% in size
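HEPG2 CAGA-GFP cells (1000/well, DMEM with 1% FBS) were pre-incubated 2 h at 37 degrees C, given compound by pin tool, then stimulated with TGF-beta at 500 pg/mL final for 18 h before per-cell GFP fluorescence imaging.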
TDP1 cell CPT – DT40-hTDP1 cell growth loss with CPT; chicken DT40 Tdp1-/-;hTDP1 cells + 20 nM CPT, ATP luminescence, 48 h; Potency, µM (highest dose often 46.2 µM), hits mostly inhibitors; hit rate 12% among 420,000; AID 686979; also: nearly all actives have a fitted effect of over 55% in size
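Chicken DT40 Tdp1-/- cells complemented with human TDP1, 400 cells/well, exposed to compounds plus 20 nM camptothecin for at least 48 h at 37 C; viability read as ATP content by CellTiter-Glo luminescence.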
ATXN viability – viability counter-screen for ATXN expression inhibitors. Potency, µM (titrated, usually from 56.7 µM), usual class: cytotoxic. hit rate 0.49% among 400,000. AID 651635. S2 cells (HEK-293 line with an ATXN2-luciferase reporter) viability, CellTiter-Fluor protease fluorescence, 24 h; also: nearly all actives have a fitted effect of over 40% in size
HepG2 viability – kills HepG2 cells in TGF-b inhibitor counter-screen. HepG2 CAGA-GFP viability, ATP luminescence, 18 h. Potency, µM (titrated, usually from 46.1 µM), most hits filed as cytotoxic. hit rate 0.76% among 410,000. AID 588856
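HepG2 CAGA-GFP cells (1000/well, DMEM with 1% FBS) received compound, then TGF-beta at 500 pg/mL final, and were incubated 18 hours at 37 degrees C. Viability was read by CellTiter-Glo luminescence. Media-only wells were set as complete cell-killing and DMSO as no toxicity.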
ATXN2 expr inh – reduces ATXN2 reporter expression in HEK-293 cells; HEK-293 ATXN2-luciferase reporter, luminescence, 24 h; Potency, µM (highest dose often 57 µM), hits mostly inhibitors; hit rate 0.72% among 360,000; AID 1745845; also: nearly all actives have a fitted effect of over 55% in size
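qHTS (up to 57 uM final) was run with 24 h compound exposure of reporter cells at 37 °C. Each well was multiplexed: SteadyGlo luminescence measured ATXN2-luciferase expression after a fluorogenic Gly-Phe-AFC viability readout (25 uM final).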
TDP1 cell noCPT – qHTS for Inhibitors of human tyrosyl-DNA phosphodiesterase 1 (TDP1): qHTS in cells in absence of CPT; AID 686978, 2013; hit rate 15% among 420,000; Potency, µM (highest dose often 46.2 µM), actives largely listed as inhibitors; DT40 Tdp1-/- hTDP1 cells, no CPT, ATP luminescence, 48 h; also: nearly all actives have a fitted effect of over 55% in size
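Seeded 400 DT40-hTDP1 cells/well (vehicle DMSO, no 20 nM CPT); pinned compounds; ≥48 hr at 37 °C; CellTiter-Glo luminescence as viability measure.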
Large screens that a line does not name were inactive. Shown are actives, neighbours in structure and some others; about 17% of the full set was active somewhere. Calls follow the shape of the dose curve; as a rule, active = well fitted curve in the direction sought with a large enough effect; inconclusive = small, poorly fitted or top-dose-only effect, or another doubt; inactive = no such curve, though single readings can be large; an effect the other way counts as inactive or inconclusive.

CCCSc1nc2sc3c(c2c(=O)n1Cc1ccccc1)CC(C)(CC)OC3 (centres undefined)	TDP1 cell CPT 18µM, TDP1 cell noCPT 12µM (no result: ATXN viability, ATXN2 expr inh)
CCCCN(C)CCNC(=O)c1nn(-c2ccc(OC)cc2)c(=O)c2c1c1ccccc1n2C	TDP1 cell CPT inconclusive, ATXN viability inconclusive, TDP1 cell noCPT 18µM
CCOc1ccc(S(=O)(=O)N2CCN(C(=O)CCOc3ccccc3C)CC2)cc1	TDP1 cell CPT inconclusive, TDP1 cell noCPT 18µM
Cc1ccc(NC(=O)C(=O)NCC(c2cccnc2)N2CCOCC2)cc1C (centres undefined)	TDP1 cell noCPT inconclusive
COc1ccc(N(C)S(=O)(=O)c2cccc(C(=O)NC3CCC(C)CC3)c2)cc1 (centres undefined)	TDP1 cell CPT inconclusive, TDP1 cell noCPT 16µM
CCOc1ccc(NC2c3ccccc3C(=O)N2Cc2ccco2)cc1 (centres undefined)	TDP1 cell CPT 16.4µM, TDP1 cell noCPT 11.6µM
CS(=O)(=O)c1ccc2nc(NC(=O)CCNC(=O)c3ccc(Cl)cc3)sc2c1	TDP1 cell noCPT inconclusive
CCCCNC(=O)C1C(c2ccccc2)=Nc2ccccc2N1C(=O)c1ccc(C(F)(F)F)cc1 (centres undefined)	TDP1 cell CPT inconclusive, TDP1 cell noCPT 15µM (no result: TGFb SMAD3 inh, ATXN viability, HepG2 viability, ATXN2 expr inh)
C=CCn1c(=O)c2ccccc2n2c(SCC(=O)Nc3cc(C)on3)nnc12	TDP1 cell CPT inconclusive, TDP1 cell noCPT inconclusive
CCC(C)n1c(SCC(=O)Nc2cc(C(C)(C)C)nn2-c2ccccc2)nc2ccccc2c1=O (centres undefined)	TGFb SMAD3 inh inconclusive, TDP1 cell CPT inconclusive, ATXN viability inconclusive, TDP1 cell noCPT 26µM (no result: ATXN2 expr inh)
CC(C)c1ccc(CC(=O)N2CCC2(C)C(=O)NCC(C)(C)C)cc1 (centres undefined)	TDP1 cell CPT inconclusive, TDP1 cell noCPT 23µM
CCC(=O)N1CCc2cc(S(=O)(=O)NC(Cc3ccccc3)C(=O)Nc3ccc(C)cc3)ccc21 (centres undefined)	TDP1 cell CPT 16µM, ATXN viability inconclusive, TDP1 cell noCPT inconclusive
Cc1ccn2cc(-c3ccc(NS(=O)(=O)c4ccccc4)cc3)nc2c1	TDP1 cell CPT inconclusive, TDP1 cell noCPT 29.1µM
NC(=O)CC1C(=O)N(c2ccccc2)C(=S)N1NC(=O)c1ccccc1 (centres undefined)	none
CC(C)(C)c1nnc(NC(=O)C2CC(=O)N(CCc3ccc(F)cc3)C2)s1 (centres undefined)	none
Cc1ccc(Cn2c(=O)c3ccccc3n3c(-c4ccccc4)nnc23)cc1	TDP1 cell CPT inconclusive, ATXN viability inconclusive, TDP1 cell noCPT inconclusive
Cc1ccc(SC[C@H](Cc2ccccc2)N2CCN(CC(C)C)CCC2=O)cc1	TGFb SMAD3 inh inconclusive, TDP1 cell CPT inconclusive, TDP1 cell noCPT 18.4µM
Cc1ccc(S(=O)(=O)Nc2ccc(-c3cn4ccc(C)cc4n3)cc2)cc1	TDP1 cell CPT inconclusive, TDP1 cell noCPT 14.6µM (no result: ATXN2 expr inh)
O=C(N/N=C/c1ccc(OC(=O)c2ccccc2)cc1)c1cccc(O)c1	TDP1 cell CPT inconclusive, TDP1 cell noCPT 16µM
CC(=O)Nc1ccc(S(=O)(=O)NCCSCc2ccccc2Cl)cc1	TGFb SMAD3 inh inconclusive, TDP1 cell CPT 9.2µM, TDP1 cell noCPT 18µM
CC(NC(=O)COC(=O)c1cccc(S(=O)(=O)N2CCCC2)c1)c1ccccc1 (centres undefined)	none
CC(C)Oc1ccc(CNC(=O)c2ccc(NC(=O)N3CC(C)Sc4ccccc43)cc2)cc1 (centres undefined)	TDP1 cell CPT 21µM
COc1cc(-n2c(=O)c3ccccc3n(Cc3ccccc3)c2=O)cc(OC)c1OC	TDP1 cell CPT inconclusive, ATXN viability inconclusive
CC(=C/c1ccco1)/C=N/NC(=O)CSc1nnc(SCc2ccc(C)cc2)s1	TDP1 cell noCPT inconclusive
Cc1nc2scc(C)n2c(=O)c1S(=O)(=O)Nc1ccc(N2CCN(S(C)(=O)=O)CC2)cc1	TGFb SMAD3 inh inconclusive, TDP1 cell CPT 23µM, TDP1 cell noCPT 18µM
CC1CCCCN1CCNC(=O)c1cc2c(-c3ccccc3F)nn(C)c2s1 (centres undefined)	TDP1 cell CPT inconclusive, ATXN viability inconclusive, TDP1 cell noCPT inconclusive
CC(CNC(=O)Cn1ccc2cc(S(=O)(=O)N3CCCCCC3)ccc21)c1ccccc1 (centres undefined)	TDP1 cell CPT 16µM, ATXN viability inconclusive, TDP1 cell noCPT inconclusive
CC(C)Oc1ccc(CNC(=O)CCC(=O)N2CC(C)Sc3ccccc32)cc1 (centres undefined)	TDP1 cell CPT 16µM, TDP1 cell noCPT inconclusive
CCC(=O)C1=C(c2ccc(OC)c(OC)c2)N(C(=O)CC)n2c(nnc2-c2ccc(C)cc2)S1	none (no result: ATXN viability, ATXN2 expr inh)
CCCN1C(=O)C(Cc2nc3ccccc3c(=O)n2-c2ccccc2)c2ccccc21 (centres undefined)	TDP1 cell noCPT inconclusive
COc1cc(-c2nnc3n(CCc4ccccc4)c(=O)c4ccccc4n23)cc(OC)c1OC	TDP1 cell CPT inconclusive, TDP1 cell noCPT 16.4µM
Cc1ccc(S(=O)(=O)N2CCOCC2)cc1C(=O)N1CCC(Cc2ccccc2)CC1	TDP1 cell CPT inconclusive, TDP1 cell noCPT 15µM
O=C(NCc1nc(-c2ccc(C(F)(F)F)cc2)no1)Nc1cc(Cl)cc(Cl)c1	TGFb SMAD3 inh inconclusive, TDP1 cell CPT 10µM, ATXN viability inconclusive, ATXN2 expr inh inconclusive, TDP1 cell noCPT 12µM
C=CCn1c(=O)c2ccccc2n2c(SCC(=O)/C(C#N)=C(\C)N)nnc12	ATXN viability inconclusive
CCc1nc2c(OCc3ccc(F)c(F)c3)cccn2c1N(C)C(=O)c1cccs1	TDP1 cell CPT inconclusive, TDP1 cell noCPT 23µM
CC(OC(=O)c1cc(Br)ccc1O)C(=O)NCc1ccc2c(c1)OCO2 (centres undefined)	none

Screens: PubChem BioAssay, National Center for Advancing Translational Sciences (NCATS)
